# Screening data as filed in PubChem.
# L major viab: reduces viability of Leishmania major promastigotes | resazurin fluorescence viability | inhibition, % at 10 µM | 200,000 compounds, 9% hits | AID 1063; in the data active means inhibition above about 50%;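 further: promastigotes grown with compound for 44 hours at 28 °C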
# Ins promoter up: MIN6 insulin promoter up-regulation. MIN6 insulin promoter-GFP reporter, high-content imaging; active compounds read high. z-score at 5 µM. 190,000 compounds, 0.3% hits. AID 1625;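 active means z-score above 3 at 5 µM with at least 500 cells counted in the well; inconclusive means wells under 500 cells, flagged as cytotoxic or low count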
# Autophagy mod: autophagy modulation, high-content screen. MEF GFP-LC3 puncta imaging; test concentration mostly 10 µM. calls only at 10 µM (by protocol). 190,000 compounds, 0.98% hits. AID 463193;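 active means percentage of spot-positive cells more than 3 SD above its plate mean, without a fluorescence outlier flag or 80% toxicity; inconclusive means no clear call, values can overlap the other calls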;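 further: spot-positive cell cutoff set from DMSO-treated cells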
# INS promoter inh: TRM-6 insulin promoter activity inhibition | TRM-6 cells (human fetal islet line), insulin promoter-eGFP reporter, imaging; reporter expression induced with tamoxifen | inhibition, % at 2 µM | 130,000 compounds, 0.9% hits | AID 1273;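 active means inhibition above the mean plus 3 SD, with well images judged a real hit on visual review, cut at about 60% in these data, passing the limit was not always enough; inconclusive means inhibition over the cutoff but images rejected on review; inactive means inhibition not above the cutoff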
# WT yeast gro inh: growth inhibition of WT yeast, mitochondrial fusion screen; mitochondrial fusion phenotypic screen, WT strain; inhibition, % at 10 µM; 190,000 compounds, 2.1% hits; AID 1362; in the data active means inhibition above about 58%; tested in S. cerevisiae
# The depositor's hits bear a star; i = inactive; ? = inconclusive; nt = not tested or not shown; + = active, no number. Sampled rows, rich in hits. Any-hit rate of the full collection: about 11%.
SMILES,L major viab,Ins promoter up,Autophagy mod,INS promoter inh,WT yeast gro inh
Cc1ccc(OCC(=O)N2CCN(Cc3ccc4c(c3)OCO4)CC2)cc1,83.1*,-0.16,i,nt,16.7
CCN1CCN(c2ccc(N)c(C)c2)CC1,-1.1,-0.36,i,nt,-9.2
CN(C)c1ccc(CN2CC=C(c3ccc(F)cc3)CC2)cc1,96.2*,-0.82,i,nt,22.1
NC(N)=N/N=C/c1cn(-c2ccccc2)nc1-c1cccs1,100.5*,-0.35,+,-47.1,15.9
O=C(N/N=C/c1c(O)n(-c2cccc3ccccc23)c(=O)[nH]c1=O)c1ccncc1,nt,-0.76,nt,nt,nt
CN(C(=O)c1ccco1)C1(c2ccccc2Cl)CCCCC1=O (stereo not given),1.8,-1.68,i,-33.3,-5.7
COc1ccc(OCC#CCN2CCCCCC2)cc1,85.4*,-1.71,i,nt,-2.0
O=C(CN1CC=C(c2ccccc2)CC1)Nc1cc(Cl)ccc1Cl,54.7*,-0.27,i,-44.8,23.7
COc1ccc(CC(=O)N2CCN(C)CC2)cc1OC,-5.5,0.07,i,25.7,-15.4
COc1cccc(C(=O)C2CCCN(Cc3cccc(C)n3)C2)c1 (stereo not given),29.3,0.07,i,14.3,nt
O=C(c1cc(C(=O)NCc2ccccc2)c(=O)n(Cc2ccccc2)c1)c1cc(Br)ccc1O,99.4*,nt,i,45.2,26.3
COc1ccc(OCC(=O)N2CCN(Cc3ccc(SC)cc3)CC2)cc1,84.3*,-0.56,i,37.5,-3.9
CN[C@@H]1C[C@@H](c2ccc(Cl)c(Cl)c2)c2ccccc21,nt,-0.61,nt,nt,53.0
C#CCN1CCN(c2cccc(C(F)(F)F)c2)CC1,2.2,-0.24,i,55.6,3.4
CCCNS(=O)(=O)c1ccc(OCC(=O)N2CCN(Cc3ccc4c(c3)OCO4)CC2)cc1,-5.4,-1.74,i,16.3,-4.7
C=CCN1C(=O)NC(=O)/C(=C\c2ccc(-c3ccccc3[N+](=O)[O-])o2)C1=O,-3.9,0.06,i,nt,-10.6
COc1cccc(N2CCN(Cc3ccc(Cl)cc3)CC2)c1,38.4,0.44,i,0.0,26.8
COc1cccc(C2(O)CCN(Cc3ccncc3)CC2)c1,91.8*,nt,i,nt,-2.4
CCC(=O)O[C@@H]1[C@@H](OC(C)=O)[C@@]2(O)C(C[C@H](O)C2(C)C)[C@](C)(O)[C@H]2CC[C@@H]3[C@@H](O)[C@]12C[C@@]3(C)O (stereo not given in full),-8.4,0.35,i,5.0,-6.7
COc1ccc(C=C2C(=O)N(C)C(=O)N(C)C2=O)cc1CSc1ccccn1,-1.6,0.39,i,10.5,0.4
Cc1nn(Cc2ccccc2Cl)c(C)c1C(=O)OCC(=O)N1CC(C)OC(C)C1 (stereo not given),-7.3,0.26,i,nt,-2.6
CC(=O)OC1(c2ccc(C)cc2)CN2CCC1c1ccccc12 (stereo not given),8.8,0.59,i,29.0,-2.3
CCN(CC)CCNC(=O)c1c(O)c2ccccc2n(Cc2ccccc2)c1=O,89.5*,-0.66,i,20.0,5.2
CCN(CC)c1ccc(C=C2C(=O)N(C)C(=S)N(C)C2=O)o1,71.9*,0.77,i,-128.6,-18.4
CCCCc1nc(N2CCNCC2)c(C#N)c2c1CSC(C)(C)C2,97.2*,-0.85,i,72.0,0.7
SMILES,L major viab,Ins promoter up,Autophagy mod,INS promoter inh,WT yeast gro inh
O=c1[nH]cc(COCC(F)(F)C(F)(F)C(F)(F)F)c(=O)[nH]1,3.0,-0.03,i,nt,8.5
CCOC(=O)C1CCCN(c2ccc([N+](=O)[O-])c3nonc23)C1 (stereo not given),27.8,2.65,i,nt,8.6
CC(C)OCCCNC(=O)c1c(N)n(CC2CCCO2)c2nc3ccccc3nc12 (stereo not given),12.8,-0.96,i,14.3,3.4
CN(Cc1ccccc1)C(=C(Cl)Cl)/C(=C1/NCCN1Cc1ccc(Cl)nc1)[N+](=O)[O-],5.9,0.39,i,-25.8,-14.2
Cc1oc(-c2ccccc2)nc1CN1C(=O)C(C)N=C(c2ccccc2F)c2cc(Cl)ccc21 (stereo not given),93.7*,-0.62,i,-41.5,79.7*
COc1cc2c(cc1OC)C13CCN4CC5=CCOC6CC(=O)N2C1C6C5CC43 (stereo not given) (tested in a mixture with another compound),nt,0.25,nt,nt,nt
COc1ccc(C(=O)C2CCCN(Cc3cnc(C)s3)C2)c(OC)c1 (stereo not given),86.9*,-0.85,i,nt,1.6
COc1ccccc1Cn1c(SCC(=O)C(C)(C)C)nc2cc(C(=O)N3CCC4(CC3)OCCO4)ccc2c1=O,56.5*,-0.38,i,0.0,8.3
CSc1ncc(Cl)c(C(=O)O)n1,-4.9,0.26,i,-9.7,15.7
CN1CCN(C(=O)OC2c3nccnc3C(=O)N2c2ccc(Cl)cn2)CC1 (stereo not given),-8.1,nt,i,0.0,4.5
CC(C)(C)c1nc(N2CCN(C(=O)c3ccco3)CC2)c2nnn(Cc3ccccc3Cl)c2n1,48.1,-2.42,i,nt,23.7
CC(=O)Nc1ccc2c(c1)CC1(C(=O)N(C)C(=O)N(C)C1=O)C1CCCN21 (stereo not given),-3.0,0.34,i,nt,-4.5
Cc1ccc(C)c(OCC(=O)N2CCN(Cc3ccc4c(c3)OCO4)CC2)c1,19.9,-1.2,i,3.7,7.7
COc1ccc(C(=O)C2CCCN(Cc3cnc(C)s3)C2)cc1OC (stereo not given),81.4*,0.42,i,nt,-9.4
COCCNCCOc1ccc(C(C)(C)c2ccccc2)cc1,97.8*,0.93,i,-107.7,7.0
Cc1nn(Cc2ccccc2)c(C)c1C=C1C(=O)NC(=O)NC1=O,57.7*,-0.27,i,-29.7,-6.0
CCCCCCOc1ccc(CN2CCN(CC)CC2)cc1,97.1*,-1.18,i,-6.5,25.7
N#Cc1c(N2CCNCC2)nc(-c2ccco2)c2c1CCCC2,nt,-1.54,nt,nt,nt
CN1CCN(c2ccc([N+](=O)[O-])c(NCc3ccco3)c2)CC1,99.9*,-1.14,i,-25.9,-6.3
N#Cc1ccc(OCC(=O)N2CCN(Cc3ccc4c(c3)OCO4)CC2)cc1,75.9*,0.6,i,0.0,-4.2
COc1ccc(-c2nc3ccccc3c(=O)o2)cc1,-5.3,0.26,i,nt,-7.0
CCN(CC)CCCNC(=O)c1c(O)c2ccccc2n(Cc2ccccc2)c1=O,100.1*,0.3,i,-5.3,4.8
CNC(C)Cc1ccccc1Sc1ccc(O)cc1 (stereo not given),100.4*,-1.01,i,-2.6,-12.5
CN1CCN(c2ccc([N+](=O)[O-])c(N)c2)CC1,52.0*,-0.29,i,-42.1,-15.7
COc1cc(N)c(Cl)cc1C(=O)NC1CN2CCC1CC2 (stereo not given),nt,-0.2,nt,nt,-1.5
SMILES,L major viab,Ins promoter up,Autophagy mod,INS promoter inh,WT yeast gro inh
CCOC(=O)c1c(C)n(Cc2ccccc2)c2ccc(O)cc12,-0.8,0.05,i,nt,-19.8
CCOc1cc(CNCCc2c[nH]c3ccccc23)cc(Cl)c1OCC,4.2,nt,i,-36.4,86.2*
COc1ccc(OCC(=O)N2CCN(C(C)C)CC2)cc1,-3.2,0.33,i,16.7,-19.9
CCCOP(=O)(O)c1c([N+](=O)[O-])cc(C(F)(F)F)cc1[N+](=O)[O-] (tested in a mixture with another compound),-1.6,nt,i,-26.7,-0.4
C=Cc1ccc(Cn2c(C(=O)O)c(C=O)c3ccccc32)cc1,-4.5,0.3,i,5.9,10.2
Cc1ncc(CN2CCCC(C(=O)c3ccc(C(C)(C)C)cc3)C2)s1 (stereo not given),91.3*,nt,i,-15.0,31.5
COc1cccc(OC)c1C1=NCC(=O)Nc2c1oc1ccc(Br)cc21,38.7,-0.39,+,-430.0,12.3
